Data reported in PubChem BioAssay (EPA / NIEHS).
Results filed as inconclusive are left out. The source made the active and inactive calls. Rule for the calls: active = hit-call score of the fitted dose curve at least 0.9, where 1 is the maximum; inconclusive = response in the unintended direction; inactive = score below 0.9.

Legend:
[1] = biological target: human Serotonin, 5-Hydroxytryptamine Receptor 7 (5HT7), HTR7 (gene 3363) (UniProt P34969); assay: NVS_GPCR_h5HT7: NovaScreen (NVS) G Protein-Coupled Receptor Assay for human Serotonin, 5-Hydroxytryptamine Receptor 7 (5HT7) (AID 2283255);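 note: hits reduce specific radioligand binding relative to DMSO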
In short: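 Radioligand displacement on membranes from CHO cells expressing human 5HT7, 1 h incubation, filter-based scintillation counting. Primary screen used a single 25 uM concentration in duplicate; actives were followed up in concentration series.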

[2] = biological target: human Neuropeptide Receptor Y1 (NPY1), NPY1R (gene 4886) (UniProt P25929); assay: NVS_GPCR_hNPY1: NovaScreen (NVS) G Protein-Coupled Receptor Assay for human Neuropeptide Receptor Y1 (NPY1) (AID 2283276)
In short: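 Cell-free radioligand binding using receptor extracted from SK-N-MC cells, 1 h incubation, filter-based scintillation counting. Primary screen single concentration 25 uM in duplicate; actives followed in concentration series. Loss of bound signal scored versus DMSO.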

[3] = system: 5-hydroxytryptamine receptor 2C (pig); assay: NVS_GPCR_p5HT2C: NovaScreen (NVS) G Protein-Coupled Receptor Assay for pig Serotonin, 5-Hydroxytryptamine Receptor 2C (5HT2C) (AID 2283288)
In short: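 Pig choroid plexus membranes; radioligand competitive binding, filter-based scintillation counting, read 1 h after dosing. Primary screen in duplicate at 25 uM; actives then run as concentration series; loss of signal versus DMSO baseline.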

Sequence of human Serotonin, 5-Hydroxytryptamine Receptor 7 (5HT7), HTR7 (gene 3363) (P34969 whole entry, looked up): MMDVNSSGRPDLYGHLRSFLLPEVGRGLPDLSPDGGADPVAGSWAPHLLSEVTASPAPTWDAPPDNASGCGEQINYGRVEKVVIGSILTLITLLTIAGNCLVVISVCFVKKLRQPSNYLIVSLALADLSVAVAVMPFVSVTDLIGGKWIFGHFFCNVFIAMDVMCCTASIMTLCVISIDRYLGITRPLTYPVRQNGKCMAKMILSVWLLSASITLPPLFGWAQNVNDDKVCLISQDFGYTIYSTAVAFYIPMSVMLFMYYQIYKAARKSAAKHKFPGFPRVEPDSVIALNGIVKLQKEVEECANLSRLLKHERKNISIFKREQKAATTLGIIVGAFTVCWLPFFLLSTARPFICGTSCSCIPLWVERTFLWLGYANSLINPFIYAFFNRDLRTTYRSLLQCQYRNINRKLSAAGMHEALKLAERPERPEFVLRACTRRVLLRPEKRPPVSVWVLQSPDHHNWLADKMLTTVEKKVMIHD
Sequence of human Neuropeptide Receptor Y1 (NPY1), NPY1R (gene 4886) (P25929 whole entry, looked up): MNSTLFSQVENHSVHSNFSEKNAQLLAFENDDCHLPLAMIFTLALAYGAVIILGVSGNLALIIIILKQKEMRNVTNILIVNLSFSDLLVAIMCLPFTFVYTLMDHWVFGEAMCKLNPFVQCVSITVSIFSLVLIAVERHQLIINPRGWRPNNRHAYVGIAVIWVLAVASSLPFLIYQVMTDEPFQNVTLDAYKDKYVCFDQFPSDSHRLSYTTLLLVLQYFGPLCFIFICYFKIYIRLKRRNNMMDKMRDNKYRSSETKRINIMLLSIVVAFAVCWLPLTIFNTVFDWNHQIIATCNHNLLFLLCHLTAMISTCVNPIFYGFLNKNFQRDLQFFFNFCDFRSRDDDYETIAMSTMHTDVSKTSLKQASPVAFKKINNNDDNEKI

C1CNCCN1
outcome [1]: inactive
outcome [2]: inactive

Cc1ccc([N+](=O)[O-])cc1N
outcome [3]: inactive
